Reference: the supplement of paper PMC10849652
Of roughly 8,800 targets only a part is listed; those with a hit were picked by preference. About 0.5% of all pairs of compound and target were hits. Values without a mark were called inactive.

compound: C1=CC2=C(C=CC(=C2)/C=C\3/C(=O)NC(=NCC4=CC=CS4)S3)N=C1; assay: log2 fold change, soluble protein after heating vs DMSO (PISA); higher = thermal stabilisation; K562 lysate, 10 uM; active = over 0.2 and 3.5 SD of the protein, either way, in both replicates (recomputed)
Procedure, shortened: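 K562 pellets were dounce-homogenised in PBS pH 7.4 containing 1 mM MgCl2, and the crude extract, at 1 mg/mL protein, was exposed to 10 μM compound for 30 min. Aliquots were heated for 3 min across 48°C-58°C, pooled, brought to 0.5% NP-40 at 4°C and spun at 21,000xg for 90 min, with the supernatant taken as soluble protein. TMTpro 16plex LC-MS/MS with equalised channel sums quantified that protein. Values are log-two fold changes in thermal stability relative to solvent controls, taken from duplicates.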

Chain of UniProt O43156 (O43156 whole entry, looked up): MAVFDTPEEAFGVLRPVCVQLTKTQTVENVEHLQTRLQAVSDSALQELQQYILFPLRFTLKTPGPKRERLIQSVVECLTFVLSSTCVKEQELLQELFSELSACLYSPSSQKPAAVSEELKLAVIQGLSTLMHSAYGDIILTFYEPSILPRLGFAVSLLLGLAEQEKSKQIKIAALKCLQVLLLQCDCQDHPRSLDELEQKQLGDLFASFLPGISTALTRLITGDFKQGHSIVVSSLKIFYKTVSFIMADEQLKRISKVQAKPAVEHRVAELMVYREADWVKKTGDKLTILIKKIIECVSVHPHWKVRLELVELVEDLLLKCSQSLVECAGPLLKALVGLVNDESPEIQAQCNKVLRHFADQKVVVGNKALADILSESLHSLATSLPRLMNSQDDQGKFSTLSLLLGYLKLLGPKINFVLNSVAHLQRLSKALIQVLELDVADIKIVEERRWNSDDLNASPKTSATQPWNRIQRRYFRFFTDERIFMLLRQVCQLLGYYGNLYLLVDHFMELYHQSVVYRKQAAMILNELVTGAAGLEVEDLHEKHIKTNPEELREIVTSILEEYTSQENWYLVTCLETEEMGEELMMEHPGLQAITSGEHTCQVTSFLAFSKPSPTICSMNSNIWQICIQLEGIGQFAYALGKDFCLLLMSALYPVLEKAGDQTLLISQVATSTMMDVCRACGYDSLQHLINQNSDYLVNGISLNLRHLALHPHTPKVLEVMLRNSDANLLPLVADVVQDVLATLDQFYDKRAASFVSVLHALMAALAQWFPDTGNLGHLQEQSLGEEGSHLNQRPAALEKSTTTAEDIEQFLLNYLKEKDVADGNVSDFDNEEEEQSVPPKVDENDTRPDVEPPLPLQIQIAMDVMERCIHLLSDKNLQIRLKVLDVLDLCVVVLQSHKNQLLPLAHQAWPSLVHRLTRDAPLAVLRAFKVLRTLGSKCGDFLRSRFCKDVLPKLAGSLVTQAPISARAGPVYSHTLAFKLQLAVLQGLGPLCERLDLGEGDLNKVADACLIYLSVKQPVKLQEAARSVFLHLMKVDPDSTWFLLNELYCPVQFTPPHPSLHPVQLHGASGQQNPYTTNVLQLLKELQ
Chain of UniProt O95857 (O95857 whole entry, looked up): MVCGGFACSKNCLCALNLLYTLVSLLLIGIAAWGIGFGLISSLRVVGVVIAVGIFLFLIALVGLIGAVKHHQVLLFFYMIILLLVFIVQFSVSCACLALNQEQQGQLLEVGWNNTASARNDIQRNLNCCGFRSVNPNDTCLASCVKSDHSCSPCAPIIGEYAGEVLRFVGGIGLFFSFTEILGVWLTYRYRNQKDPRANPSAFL
Chain of UniProt Q9Y2W6 (Q9Y2W6 whole entry, looked up): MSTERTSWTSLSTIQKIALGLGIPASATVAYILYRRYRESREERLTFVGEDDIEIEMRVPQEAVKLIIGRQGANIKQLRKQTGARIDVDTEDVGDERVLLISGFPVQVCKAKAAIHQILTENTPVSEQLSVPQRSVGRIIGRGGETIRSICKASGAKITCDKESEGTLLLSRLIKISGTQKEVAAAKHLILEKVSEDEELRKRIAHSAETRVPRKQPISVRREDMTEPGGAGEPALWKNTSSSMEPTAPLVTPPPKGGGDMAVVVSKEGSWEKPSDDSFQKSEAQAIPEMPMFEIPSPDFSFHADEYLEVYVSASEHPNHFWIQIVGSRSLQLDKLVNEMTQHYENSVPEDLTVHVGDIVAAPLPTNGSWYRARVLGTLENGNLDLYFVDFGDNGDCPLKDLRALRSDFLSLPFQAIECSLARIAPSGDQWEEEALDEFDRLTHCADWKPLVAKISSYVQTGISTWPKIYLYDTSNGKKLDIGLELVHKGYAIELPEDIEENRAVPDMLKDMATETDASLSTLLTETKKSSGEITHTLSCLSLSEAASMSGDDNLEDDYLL
Chain of UniProt Q9UNY4 (Q9UNY4 whole entry, looked up): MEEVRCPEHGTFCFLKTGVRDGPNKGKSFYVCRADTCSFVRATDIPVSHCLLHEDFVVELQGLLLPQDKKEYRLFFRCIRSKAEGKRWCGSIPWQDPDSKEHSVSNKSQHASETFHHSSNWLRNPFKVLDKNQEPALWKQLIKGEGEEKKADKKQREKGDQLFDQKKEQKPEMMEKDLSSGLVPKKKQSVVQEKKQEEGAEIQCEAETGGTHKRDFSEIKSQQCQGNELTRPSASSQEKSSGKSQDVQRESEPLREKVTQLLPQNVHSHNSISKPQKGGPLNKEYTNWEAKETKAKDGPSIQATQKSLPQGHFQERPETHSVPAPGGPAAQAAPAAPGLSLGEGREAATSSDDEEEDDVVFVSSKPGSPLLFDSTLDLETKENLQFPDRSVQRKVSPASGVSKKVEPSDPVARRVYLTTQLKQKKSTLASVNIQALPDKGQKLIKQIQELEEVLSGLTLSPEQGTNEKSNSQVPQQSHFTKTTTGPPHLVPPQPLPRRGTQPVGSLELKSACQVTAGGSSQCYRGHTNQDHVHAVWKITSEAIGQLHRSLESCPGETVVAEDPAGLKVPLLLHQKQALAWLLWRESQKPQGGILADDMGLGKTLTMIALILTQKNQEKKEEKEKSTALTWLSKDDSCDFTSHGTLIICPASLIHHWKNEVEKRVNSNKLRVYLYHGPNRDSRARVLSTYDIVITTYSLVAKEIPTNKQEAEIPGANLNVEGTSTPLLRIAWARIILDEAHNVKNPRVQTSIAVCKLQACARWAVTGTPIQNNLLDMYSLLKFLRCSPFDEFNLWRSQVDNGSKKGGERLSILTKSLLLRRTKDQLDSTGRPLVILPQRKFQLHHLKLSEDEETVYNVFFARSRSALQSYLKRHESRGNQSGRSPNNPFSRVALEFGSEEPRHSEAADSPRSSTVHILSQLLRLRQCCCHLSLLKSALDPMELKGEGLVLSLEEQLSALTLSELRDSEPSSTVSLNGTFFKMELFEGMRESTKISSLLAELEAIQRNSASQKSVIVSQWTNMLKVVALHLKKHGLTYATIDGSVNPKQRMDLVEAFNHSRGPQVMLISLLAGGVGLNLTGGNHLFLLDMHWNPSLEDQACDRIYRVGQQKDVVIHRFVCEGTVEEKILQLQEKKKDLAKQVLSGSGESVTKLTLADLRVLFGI
Chain of UniProt Q96DX7 (Q96DX7 whole entry, looked up): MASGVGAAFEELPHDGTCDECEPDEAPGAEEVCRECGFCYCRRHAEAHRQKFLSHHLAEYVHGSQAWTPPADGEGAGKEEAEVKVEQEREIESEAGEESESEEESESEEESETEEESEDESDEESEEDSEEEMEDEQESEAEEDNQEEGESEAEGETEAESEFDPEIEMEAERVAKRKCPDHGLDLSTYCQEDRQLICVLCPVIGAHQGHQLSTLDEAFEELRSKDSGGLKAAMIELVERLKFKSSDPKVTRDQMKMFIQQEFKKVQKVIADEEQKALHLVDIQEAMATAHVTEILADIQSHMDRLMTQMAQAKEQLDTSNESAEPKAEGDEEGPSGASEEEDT
Chain of UniProt Q86UE8 (Q86UE8 whole entry, looked up): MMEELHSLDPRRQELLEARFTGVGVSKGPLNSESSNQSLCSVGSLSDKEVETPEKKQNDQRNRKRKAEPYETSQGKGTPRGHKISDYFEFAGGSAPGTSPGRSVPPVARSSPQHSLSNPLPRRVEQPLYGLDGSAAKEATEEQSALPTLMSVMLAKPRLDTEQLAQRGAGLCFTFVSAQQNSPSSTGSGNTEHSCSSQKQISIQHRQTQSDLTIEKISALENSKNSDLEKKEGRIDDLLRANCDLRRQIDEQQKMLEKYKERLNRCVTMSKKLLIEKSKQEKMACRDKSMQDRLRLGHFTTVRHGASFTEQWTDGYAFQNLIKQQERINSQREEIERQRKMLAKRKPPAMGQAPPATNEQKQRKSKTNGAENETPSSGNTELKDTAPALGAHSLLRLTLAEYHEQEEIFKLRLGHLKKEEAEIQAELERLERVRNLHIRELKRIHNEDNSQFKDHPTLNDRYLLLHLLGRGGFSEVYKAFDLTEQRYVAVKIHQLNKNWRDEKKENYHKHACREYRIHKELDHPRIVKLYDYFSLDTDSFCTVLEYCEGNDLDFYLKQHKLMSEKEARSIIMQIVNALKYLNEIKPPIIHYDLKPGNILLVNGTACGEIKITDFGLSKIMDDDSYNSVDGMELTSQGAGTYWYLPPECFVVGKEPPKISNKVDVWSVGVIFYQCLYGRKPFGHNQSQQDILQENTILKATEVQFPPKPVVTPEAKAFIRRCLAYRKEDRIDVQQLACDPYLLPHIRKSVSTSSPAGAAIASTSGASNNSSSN
Chain of UniProt Q9BRZ2 (Q9BRZ2 whole entry, looked up): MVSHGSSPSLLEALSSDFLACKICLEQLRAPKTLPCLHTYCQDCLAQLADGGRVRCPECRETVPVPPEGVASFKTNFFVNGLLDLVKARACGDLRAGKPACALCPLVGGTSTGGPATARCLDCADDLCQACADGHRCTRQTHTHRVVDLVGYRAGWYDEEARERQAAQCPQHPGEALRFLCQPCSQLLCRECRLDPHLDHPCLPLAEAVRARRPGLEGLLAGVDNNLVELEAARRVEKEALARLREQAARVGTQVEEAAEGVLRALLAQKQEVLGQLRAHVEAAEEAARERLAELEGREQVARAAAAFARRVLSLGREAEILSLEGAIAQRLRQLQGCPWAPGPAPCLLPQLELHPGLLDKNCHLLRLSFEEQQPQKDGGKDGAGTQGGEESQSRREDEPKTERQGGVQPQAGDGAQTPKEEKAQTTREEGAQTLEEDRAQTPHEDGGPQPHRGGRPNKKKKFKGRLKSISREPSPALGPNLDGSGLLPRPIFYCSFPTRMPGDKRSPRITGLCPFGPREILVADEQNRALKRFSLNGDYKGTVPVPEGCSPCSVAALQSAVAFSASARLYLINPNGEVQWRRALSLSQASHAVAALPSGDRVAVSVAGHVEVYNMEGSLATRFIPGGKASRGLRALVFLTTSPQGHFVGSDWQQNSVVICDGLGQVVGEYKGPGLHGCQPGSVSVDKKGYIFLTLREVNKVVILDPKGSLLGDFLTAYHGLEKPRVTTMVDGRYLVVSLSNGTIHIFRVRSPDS

Target | log2 fold change
TSPAN13 (UniProt O95857) | 0.003
TLK2 isoform 2 (UniProt Q86UE8) | -0.006
TDRKH (UniProt Q9Y2W6) | -0.018
TRIM33 isoform 2 (UniProt Q9UPN9) | 0.004
UBR4 (UniProt Q5T4S7) | 0.017
TRIM44 (UniProt Q96DX7) | -0.037
TMEM87A (UniProt Q8NBN3) | 0.037
UBAP2L isoform 5 (UniProt Q14157) | 0.008
UBTF (UniProt P17480) | 0.03
TRIM56 (UniProt Q9BRZ2) | -0.049
TRNAU1AP (UniProt Q9NX07) | 0.114
TLE3 isoform 4 (UniProt Q04726) | -0.012
TPM4 isoform 2 (UniProt P67936) | 0.067
TTF2 (UniProt Q9UNY4) | -0.001
TUBB6 (UniProt K7ES63) | 0.047
TTI1 (UniProt O43156) | 0.003
